Sampled rows, rich in hits. Any-hit rate of the full collection: about 9.4%.
HTT cytoprotect – qHTS Multiplex Assay to Identify Dual Action Probes in a Cell Model of Huntington: Cytoprotection (ATP); Potency, µM (titrated, usually from 56.4 µM), for the others: cytoprotection (ATP increase), most hits filed as activators; PC12 HTT-Q103 induced, cytoprotection, ATP luminescence, 40 h; AID 1471, 2008; 230,000 compounds, 0.14% hits; further: potency means the concentration at half of the fitted maximal effect; % of control where 0% means no effect; nearly all actives have a fitted effect of over 45% in size
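ATP quantification (ATPlite) reports survival of PC12 cells in which tebufenozide, 100 nM final, switches on Htt exon 1 with 103 glutamines linked to GFP; compounds are titrated.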
IMPase cell inh – qHTS Assay for Identifying the Cell-Membrane Permeable IMPase Inhibitors | CHO-M1 cells, IP1 accumulation, HTRF TR-FRET ratio | inhibition (IP1 accumulation), % at 46.1 µM | 120,000 tested, under 10 active; active means well fitted curve in the direction sought with a large enough effect in the signal ratio, not every such curve was filed as active; inconclusive means small, poorly fitted or top-dose-only effect, or a change in a side signal; inactive means no such curve, though single readings can be large or run the other way; the % refers to the signal ratio;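 further: cells stimulated with carbachol in lithium chloride buffer; plate controls were DMSO basal wells for no effect and reference inhibitor wells for full effect; higher means more IMPase inhibition seen as more IP1 and lower FRET ratio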
Target sequence (P97697 whole entry, looked up): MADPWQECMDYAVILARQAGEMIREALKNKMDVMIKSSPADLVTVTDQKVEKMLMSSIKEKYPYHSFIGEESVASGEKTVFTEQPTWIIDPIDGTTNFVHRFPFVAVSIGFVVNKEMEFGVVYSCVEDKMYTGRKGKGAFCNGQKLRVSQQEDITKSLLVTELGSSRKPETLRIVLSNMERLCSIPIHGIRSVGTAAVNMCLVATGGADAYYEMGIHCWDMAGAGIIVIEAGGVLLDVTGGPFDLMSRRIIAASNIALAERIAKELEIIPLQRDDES
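Measured: the HTRF emission ratio (665/620 nm) plus the 620 nm donor channel, each fitted to the Hill equation to give AC50. Cells were CHO-M1 given compounds up to 46 uM and a 30 min carbachol stimulation at 37C.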
HPGD inh – qHTS Assay for Inhibitors of HPGD (15-Hydroxyprostaglandin Dehydrogenase). 150,000 compounds, 4.3% hits. Potency, µM, for inactives: at the top dose activity change, negative = inhibition, usual class: inhibitors. purified HPGD, NADH fluorescence kinetic, PGE2 substrate. 15-hydroxyprostaglandin dehydrogenase [NAD(+)] (Homo sapiens), P15428; active means well fitted inhibition curve with a large enough effect, not every such curve was filed as active; inconclusive means small, poorly fitted or top-dose-only effect, or another doubt; inactive means no such curve, though single readings can be large or run the other way; further: potency means the concentration at half of the fitted maximal effect; on the % scale 0 is the no-effect control and ±100 the full control effect
Target sequence (P15428 whole entry, looked up): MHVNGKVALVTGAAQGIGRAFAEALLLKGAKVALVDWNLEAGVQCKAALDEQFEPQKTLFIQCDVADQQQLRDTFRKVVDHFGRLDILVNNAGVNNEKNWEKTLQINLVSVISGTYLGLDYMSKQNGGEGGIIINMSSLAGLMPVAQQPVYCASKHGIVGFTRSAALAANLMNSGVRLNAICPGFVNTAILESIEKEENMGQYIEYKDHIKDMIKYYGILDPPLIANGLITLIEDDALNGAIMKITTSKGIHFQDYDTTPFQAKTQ
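NADH formation kinetics: reaction with 30 uM PGE2 and 1 mM NAD+ (final), 20 nM enzyme, Tris-HCl pH 8 with Tween 20, after 15 min compound preincubation at room temperature. Fluorescence change, last versus first of five reads.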
ALDH1A1 inh – qHTS Assay for Inhibitors of Aldehyde Dehydrogenase 1 (ALDH1A1) | Purified ALDH1A1, NADH fluorescence, propionaldehyde substrate | Aldehyde dehydrogenase 1A1 (Homo sapiens), P00352 | Potency, µM (top dose mostly 75.3 µM), inactives show top-dose activity, negative = inhibition, most hits filed as inhibitors | 220,000 compounds, 7.3% hits; active means well fitted inhibition curve with a large enough effect, not every such curve was filed as active; inconclusive means small, poorly fitted or top-dose-only effect, or another doubt; inactive means no such curve, though single readings can be large or run the other way;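 further: potency means the concentration at half of the fitted maximal effect; plate controls were no enzyme wells and a reference inhibitor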
HttQ103 aggreg – qHTS Multiplex Assay to Identify Dual Action Probes in a Cell Model of Huntington: Aggregate Formation (GFP); Potency, µM (series often up to 46.1 µM), without a hit: at the highest dose activity change, negative = inhibition, hits mostly inhibitors; PC12 HttQ103-GFP aggregates, Acumen cytometry, 40 h; 220,000 compounds, 1.1% hits; further: potency means the concentration at half of the fitted maximal effect; on the % scale 0 is the no-effect control and ±100 the full control effect; nearly all actives have a fitted effect of over 60% in size
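Ecdysone-promoter PC12 model expressing HTT exon 1 Q103 fused to GFP, induced by tebufenozide at 100 nM final. Compounds titrated; aggregates sized 1–25 µm scored on a 488 nm laser cytometer.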
IMPase Li cell – qHTS Assay for Identifying the Cell-Membrane Permeable IMPase Inhibitors: Potentiation with Lithium; Potency, µM (top dose mostly 59.4 µM), for inactives: top-dose activity, negative = IMPase inhibition, actives largely listed as inhibitors; 210,000 compounds, 0.35% hits; CHO-M1 cells, IP1 TR-FRET (IP-One), carbachol + lithium; AID 1457, 2008;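 further: IP1 builds up when IMPase is blocked and the TR-FRET signal falls; potency means the concentration at half of the fitted maximal effect; plate controls were basal vehicle for no effect and high inhibitor control for full effect; nearly all actives have a fitted effect of over 50% in size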
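CHO-M1, 2000 cells/well, 16–30 h culture; cpd + low Li+, 30 min 37C; lysis with d2-IP1/Eu-anti-IP1 Ab, 10 min RT; TR-FRET 665/620 ratio and 620 channel; AC50 via Hill.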
Numbers without * were called inactive; ? = inconclusive; / = not tested or not shown; [ ] = remark or other dose. Unless noted, the call rests on the fitted dose curve; in most records, active means well fitted curve in the direction sought with a large enough effect; inconclusive means small, poorly fitted or top-dose-only effect, or another doubt; inactive means no such curve, though single readings can be large; an effect the other way counts as inactive or inconclusive.

SMILES	HTT cytoprotect	IMPase cell inh	HPGD inh	ALDH1A1 inh	HttQ103 aggreg	IMPase Li cell
O=C(C1=C[C@H](C2CC2)C[C@H](OCCCCO)O1)N1CCN(Cc2ccccc2)CC1	-8%[10 µM]	/	/	?	-11%[9.22 µM]	-2%
Cc1ccc2oc3c(c(=O)c2c1)C(c1cccc(Cl)c1)N(CCCN1CCOCC1)C3=O (configuration not stated)	6%[10 µM]	0	0%	13µM*	-31%	23%[38.3 µM]
CN1CCN(CCCN)CC1	-6%[10 µM]	/	2%	16%[13.5 µM]	/	-7%
Oc1ccccc1C(=S)N1CCN(c2cccc(Cl)c2)CC1	26%[10 µM]	/	/	10µM*	7%[9.22 µM]	9%
C=CCNc1nc(-c2sc(NC(C)=O)nc2C)cs1	-34%	?	?	?	13µM*	46%[38.3 µM]
CC1(C)CC(=O)C(C=Nc2cccnc2/N=C/C2=C(O)CC(C)(C)CC2=O)=C(O)C1	-21%	/	/	2.2µM*	0%	5%
COc1ccc(NC(=S)NNS(=O)(=O)c2ccc3ccccc3c2)c(OC)c1	24%[10 µM]	/	/	22µM*	1%[9.22 µM]	-4%
COc1ccccc1C(=O)Nc1ccc2c(c1)OCO2	-35%	11	-13%	7%	-5%[9.22 µM]	-13%[38.3 µM]
CCCCCCCCCCCCCCCC[n+]1cccc(C(=O)N(CC)CC)c1	-99%[10 µM]	/	1%	?	?	24%
COc1ccc(-c2nc3cnc(Nc4cccc(OC)c4)nc3n(C)c2=O)cc1	-36%	/	/	0%	/	12%
C=CCNc1nc(Nc2ccc([N+](=O)[O-])cc2)nc(N2CCCC2)n1	-156%	/	/	32µM*	?	9%
N#Cc1c(/N=C/c2cccs2)sc2c1CCC2	-20%	-11	20µM*	?	-3%	25%[38.3 µM]
CCCCNS(=O)(=O)c1ccc2nc(SCC(=O)c3ccccc3OC)[nH]c2c1	-43%	2	28µM*	?	19%	7%[38.3 µM]
C=CCc1cc(C)ccc1OCCOCCn1ccnc1	15%[10 µM]	/	1%	25µM*	-19%	8%
CCCCn1c(/N=C/c2c[nH]c3ccccc23)nc2ccccc21	18%	6	-18%	25µM*	-4%	2%[38.3 µM]
COc1ccccc1-n1cnnc1SCC(=O)N1CC(=O)Nc2ccccc21	-6%	5	-5%	4.5µM*	17%	30%[38.3 µM]
CN1CCN(C(=S)c2ccc(-c3cc(Cl)ccc3Cl)o2)CC1	12%[10 µM]	/	/	/	5%[9.22 µM]	/
CC(C)c1ccccc1NC(=O)CN1C(=O)c2cccc3cccc1c23	/	2	/	/	/	/
O=C(CCCCl)NC1=NN(c2ccccc2)C(=O)C1	17%[1.9 µM]	2	-5%	8.9µM*	1%	1%
O=C(O)/C=C/c1ccc(-c2cccc(C(F)(F)F)c2)o1	-25%	/	/	?	-6%	-9%
Cc1ccc(NCc2nnc(SCC(=O)Nc3ccccc3)n2CC2CCCO2)c(C)c1 (configuration not stated)	-1%[10 µM]	8	-8%	7.9µM*	-6%	-1%[38.3 µM]
N#Cc1c(NC(=O)C(F)(F)F)sc2c3c(=O)c4ccccc4c(=O)c=3oc3ccccc3c12	-21%[10 µM]	/	-18%	-19%[13.5 µM]	/	23%
O=C1C2C3C=CC(C4CC34)C2C(=O)N1/N=C/c1ccc([N+](=O)[O-])s1 (configuration not stated)	/	/	?	?	4%	6%
COc1cccc(/C=N/NC(=O)c2ccc(=O)n(C)c2)c1O	-84%[10 µM]	/	-9%	12%	7.9µM*	7%
